The whole screen tested about 39,000 compounds, of which about 3,300 (8.5%) were called active. The list comes from a sample in which actives are over-represented; it also holds similar structures and randomly drawn compounds.

The subject of the assay is HepG2. The assay can be described thus: cytotoxicity call (relative viability < 0.9). Conditions: 10 µM.
For `CN(C)CCCNC(=O)C[C@@H]1CC[C@@H]2[C@H](COc3ccc(NC(=O)c4ccc5c(c4)OCO5)cc3C(=O)N2C)O1`, the cytotoxicity call is “inactive”.

With `Cc1ccc(S(=O)(=O)Nc2cccc3c2O[C@H](CN(C)C(=O)Nc2cccc4ccccc24)[C@@H](C)CN([C@@H](C)CO)C3=O)cc1`, the cytotoxicity call is “active”.

Consider `C[C@H]1CN([C@@H](C)CO)C(=O)c2cccc(NC(=O)Nc3ccc(C(F)(F)F)cc3)c2O[C@H]1CN(C)C(=O)Nc1ccc(C(F)(F)F)cc1`, for which the cytotoxicity call is “inactive”.

Take `COc1ccc(NC(=O)Nc2ccc3c(c2)C(=O)N([C@H](C)CO)C[C@H](C)[C@H](CN(C)S(=O)(=O)c2ccc(C)cc2)OCCCC[C@H](C)O3)cc1`: the cytotoxicity call was “inactive”.

Regarding `C[C@@H]1CCCCO[C@H](CN(C)C(=O)c2ccccc2)[C@@H](C)CN([C@H](C)CO)C(=O)c2cc(NS(=O)(=O)c3ccccc3)ccc2O1`, the cytotoxicity call was “inactive”.

On to `CC(C)NC(=O)Nc1cccc2c1O[C@H](CN(C)S(=O)(=O)c1cccs1)[C@H](C)CN([C@H](C)CO)C2=O`, for which the cytotoxicity call is “inactive”.

On to `COc1ccc(NC(=O)N(C)C[C@@H]2OCCCC[C@@H](C)Oc3ccc(NS(=O)(=O)c4ccccc4)cc3C(=O)N([C@H](C)CO)C[C@H]2C)cc1`, for which the cytotoxicity call was “inactive”.

As to `C[C@@H]1CCCCO[C@H](CN(C)S(=O)(=O)c2ccc(Cl)cc2)[C@@H](C)CN([C@H](C)CO)C(=O)c2cc(NC(=O)Nc3ccc(C(F)(F)F)cc3)ccc2O1`, the cytotoxicity call was “active”.

For the compound `CC12CCC3c4ccc(O)cc4CCC3C1CC(O)C2O` (stereo not drawn), the cytotoxicity call was “inactive”.

Regarding `COc1ccc(NC(=O)Nc2ccc3c(c2)C(=O)N([C@H](C)CO)C[C@@H](C)[C@H](CN(C)Cc2ccccc2)OCCCC[C@@H](C)O3)cc1`, the cytotoxicity call is “active”.

As for `C[C@@H]1CCCCO[C@@H](CN(C)Cc2ccncc2)[C@@H](C)CN([C@H](C)CO)C(=O)c2cc(NC(=O)Nc3ccc(C(F)(F)F)cc3)ccc2O1`, the cytotoxicity call is “active”.

In the case of `C[C@@H]1CN([C@H](C)CO)C(=O)c2cccc(NC(=O)c3ccncc3)c2O[C@@H]1CN(C)S(=O)(=O)c1ccccc1`, the cytotoxicity call was “inactive”.

In the case of `Cc1ccc(S(=O)(=O)N(C)C[C@H]2Oc3c(NC(=O)c4ccncc4)cccc3C(=O)N([C@@H](C)CO)C[C@@H]2C)cc1`, the cytotoxicity call was “inactive”.

As for `CC[C@H](C)C[C@H](C)CCCCCCCCC(=O)N[C@H]1C[C@@H](O)[C@@H](NCCN)NC(=O)[C@@H]2[C@@H](O)CCN2C(=O)[C@H]([C@H](O)CCN)NC(=O)[C@H]([C@H](O)[C@@H](O)c2ccc(O)cc2)NC(=O)[C@@H]2C[C@@H](O)CN2C(=O)[C@H]([C@@H](C)O)NC1=O`, the cytotoxicity call was “inactive”.

Regarding `C[C@@H]1CN([C@H](C)CO)C(=O)Cc2cc(NC(=O)Nc3ccccc3)ccc2O[C@@H]1CN(C)Cc1ccc(C(=O)Nc2ccccc2N)cc1`, the cytotoxicity call is “active”.

With `CCc1nc2ccc(C(=O)N3CCN(S(=O)(=O)CC)CC3)cn2c1N(C=O)Cc1ccc(OC)cc1`, the cytotoxicity call was “inactive”.

As for `O=C(C[C@H]1C[C@H]2c3cc(NS(=O)(=O)c4ccc(F)cc4)ccc3O[C@H]2[C@@H](CO)O1)NCCc1ccccc1`, the cytotoxicity call was “inactive”.

Regarding `CC1C=CC=CC=CC=CC=CC=CC=CC(OC2OC(C)C(O)C(N)C2O)CC2OC(O)(CC(O)CC(O)C(O)CCC(O)CC(O)CC(=O)OC(C)C(C)C1O)CC(O)C2C(=O)O` (stereo not drawn), the cytotoxicity call is “inactive”.

On to `Cc1cc(O[C@@H](CCC(F)(F)F)c2ccc(C(=O)NCCC(=O)O)cc2)cc(C)c1-c1ccc(C(C)(C)C)cc1`, for which the cytotoxicity call is “inactive”.

With `CN(C)CCCNC(=O)C[C@@H]1CC[C@@H]2[C@H](COC[C@@H](O)CN2S(=O)(=O)c2ccc(Cl)cc2)O1`, the cytotoxicity call was “inactive”.

As to `CO[C@H]1/C=C\C=C(/C)C(=O)NC2=CC(=O)C=C(C2=O)[C@H](OC)[C@@H](C)C[C@H](OC)[C@H](O)[C@@H](C)/C=C(\C)[C@@H]1OC(N)=O`, the cytotoxicity call was “inactive”.

`CC(C)=CCc1c2c(c3occ(-c4ccc(O)c(O)c4)c(=O)c3c1O)C=CC(C)(C)O2`: the cytotoxicity call is “active”.

As for `CC(C)(C)S(=O)N1Cc2cc(C(=O)Nc3ccc(-c4ccccc4)cc3)nc(-c3cccc(-c4cccc(F)c4)c3)c2[C@@H]1CCO` (stereo partly drawn), the cytotoxicity call is “active”.

Take `CCOC(=O)c1cc2c(c(-c3ccccc3)n1)[C@@H](CCO[Si](C)(C)C(C)(C)C)N(S(=O)(=O)C(C)(C)C)C2`: the cytotoxicity call was “inactive”.

As for `C[C@H](CO)N1C[C@H](C)[C@H](CN(C)S(=O)(=O)c2ccc(Cl)cc2)Oc2ccc(NS(C)(=O)=O)cc2CC1=O`, the cytotoxicity call is “inactive”.

As to `COc1ccc(CN(C)C[C@H]2OCCCC[C@H](C)Oc3ccc(NC(=O)Nc4ccc(F)cc4)cc3C(=O)N([C@@H](C)CO)C[C@H]2C)cc1`, the cytotoxicity call was “active”.

As to `C[C@H]1CN([C@@H](C)CO)C(=O)c2cccc(NC(=O)Nc3ccc4c(c3)OCO4)c2O[C@@H]1CN(C)S(=O)(=O)c1cn(C)cn1`, the cytotoxicity call was “inactive”.

Consider `CO[C@@H]1CN(C)C(=O)c2ccc(NC(=O)C3CC3)cc2OC[C@@H](C)N(C(=O)C2CCOCC2)C[C@H]1C`, for which the cytotoxicity call is “inactive”.

Take `C[C@H](CO)N1C[C@H](C)[C@H](CN(C)Cc2ccc(C(F)(F)F)cc2)Oc2ccc(NC(=O)NC3CCCCC3)cc2C1=O`: the cytotoxicity call is “inactive”.

On to `C[C@@H]1CN([C@H](C)CO)C(=O)c2cccc(NC(=O)Nc3ccc(C(F)(F)F)cc3)c2O[C@@H]1CN(C)Cc1ccc(C(=O)Nc2ccccc2N)cc1`, for which the cytotoxicity call was “inactive”.

As for `CC(C)CC#Cc1ccc2c(c1)O[C@H](CN(C)C(=O)c1ccccn1)[C@H](C)CN([C@H](C)CO)S2(=O)=O`, the cytotoxicity call was “inactive”.

As for `C[C@@H]1CCCCO[C@H](CN(C)C(=O)Nc2ccccc2)[C@H](C)CN([C@@H](C)CO)C(=O)c2cc(NC(=O)Nc3ccc(F)cc3)ccc2O1`, the cytotoxicity call was “inactive”.

As to `CO[C@@H]1CN(C)C(=O)c2ccc(NC(=O)Nc3ccccc3F)cc2OC[C@@H](C)N(C(=O)Nc2ccccc2F)C[C@H]1C`, the cytotoxicity call is “inactive”.

As for `Cl.OC(CCN1CCCCC1)(c1ccccc1)C1CCCCC1` (stereo not drawn), the cytotoxicity call was “inactive”.

Regarding `CCNC(=O)C[C@H]1CC[C@H]2[C@@H](COC[C@H](O)CN2C(=O)Nc2c(C)noc2C)O1`, the cytotoxicity call was “inactive”.

For `COc1ccc(S(=O)(=O)Nc2ccc3c(c2)C(=O)N([C@H](C)CO)C[C@H](C)[C@H](CN(C)Cc2ccc4c(c2)OCO4)OCCCC[C@H](C)O3)cc1`, the cytotoxicity call is “active”.

Turning to `C[C@H](CO)N1C[C@H](C)[C@H](CN(C)S(=O)(=O)c2ccccc2)Oc2c(NC(=O)c3cnccn3)cccc2C1=O`, the cytotoxicity call was “inactive”.

As to `COc1ccc(C(=O)O)cc1`, the cytotoxicity call was “inactive”.

On to `C=CCOC(=O)[C@@H]1[C@H]2C(=O)O[C@H](c3ccccc3)[C@H](c3ccccc3)N2[C@H](c2ccc(OCCOC(=O)[C@@H]3C[C@@H]4C(=O)N5CCC[C@H]5C(=O)N4[C@@H]3c3ccc(O)cc3)cc2)[C@@]12C(=O)Nc1ccccc12`, for which the cytotoxicity call was “inactive”.

Turning to `Cc1ccc(S(=O)(=O)N(C)C[C@H]2Oc3ccc(NC(=O)Nc4cccc5ccccc45)cc3CC(=O)N([C@H](C)CO)C[C@H]2C)cc1`, the cytotoxicity call is “inactive”.

In the case of `CCS(=O)(=O)N1C[C@]2(CN(Cc3cc(ccc3F)F)C2)c2c(n(c3cc(ccc23)OC)C)[C@H]1CO`, the cytotoxicity call is “inactive”.

As to `Cc1ccc(S(=O)(=O)Nc2cccc3c2O[C@@H](CN(C)S(=O)(=O)c2ccc(F)cc2)[C@H](C)CN([C@@H](C)CO)C3=O)cc1`, the cytotoxicity call is “inactive”.

Consider `C[C@H]1CCCCO[C@@H](CN(C)C(=O)NC2CCCCC2)[C@@H](C)CN([C@@H](C)CO)C(=O)c2cc(NC(=O)Nc3ccccc3)ccc2O1`, for which the cytotoxicity call was “inactive”.

`C[C@@H]1CN([C@H](C)CO)C(=O)Cc2cc(NC(=O)C3CCCCC3)ccc2O[C@@H]1CN(C)Cc1ccc(C(F)(F)F)cc1`: the cytotoxicity call is “active”.

As for `C[C@@H]1CN([C@H](C)CO)C(=O)CCCn2nncc2CO[C@@H]1CN(C)S(=O)(=O)c1ccc(-c2ccccc2)cc1`, the cytotoxicity call was “inactive”.

As to `O=C1c2ccccc2[C@](Cc2ccccc2I)(C(=O)NCC(F)(F)F)[C@H](c2ccc(CO)cc2)N1C1CCCCC1`, the cytotoxicity call is “inactive”.

Turning to `C[C@H](C(=O)O)N1CCCC1=O`, the cytotoxicity call was “inactive”.

Consider `C[C@@H]1CCCCO[C@H](CN(C)Cc2ccc(C(F)(F)F)cc2)[C@H](C)CN([C@H](C)CO)C(=O)c2cc(NC(=O)c3ccncc3)ccc2O1`, for which the cytotoxicity call is “inactive”.

Regarding `C[C@@H]1CN([C@@H](C)CO)C(=O)c2cc(NC(=O)Cc3cn(C)c4ccccc34)ccc2O[C@H]1CN(C)Cc1ccc(-c2ccccc2)cc1`, the cytotoxicity call is “inactive”.

As to `C[C@@H]1CCCCO[C@@H](CN(C)Cc2ccc3c(c2)OCO3)[C@H](C)CN([C@H](C)CO)C(=O)c2cc(NS(=O)(=O)c3cccs3)ccc2O1`, the cytotoxicity call is “inactive”.

In the case of `COc1ccc(NC(=O)N(C)C[C@H]2OCCCC[C@@H](C)Oc3ccc(NC(=O)c4ccncc4)cc3C(=O)N([C@@H](C)CO)C[C@H]2C)cc1`, the cytotoxicity call was “inactive”.

For `COc1ccc(S(=O)(=O)Nc2ccc3c(c2)CC(=O)N([C@@H](C)CO)C[C@H](C)[C@@H](CN(C)Cc2ccc(-c4ccccc4)cc2)O3)cc1`, the cytotoxicity call is “inactive”.

In the case of `C=CCOC(=O)[C@@H]1[C@H]2C(=O)O[C@H](c3ccccc3)[C@H](c3ccccc3)N2[C@H](c2ccc(OCCOC(=O)[C@H]3C[C@H]4C(=O)N5CCC[C@H]5C(=O)N4[C@H]3c3ccc(O)cc3)cc2)[C@@]12C(=O)Nc1ccccc12`, the cytotoxicity call is “inactive”.

As to `C[C@@H]1CCCCO[C@@H](CN(C)Cc2ccc(C(=O)O)cc2)[C@@H](C)CN([C@@H](C)CO)C(=O)c2cc(NC(=O)Nc3cccc4ccccc34)ccc2O1`, the cytotoxicity call is “inactive”.

`C[C@@H]1CN([C@H](C)CO)C(=O)Cc2cc(NC(=O)CCCCCC(=O)Nc3ccccc3N)ccc2O[C@H]1CN(C)Cc1ccc(-c2ccccc2)cc1`: the cytotoxicity call is “inactive”.

Take `CC(C)NC(=O)N(C)C[C@@H]1Oc2cc(C#Cc3ccccn3)ccc2S(=O)(=O)N([C@@H](C)CO)C[C@H]1C`: the cytotoxicity call is “inactive”.

For the compound `C[C@@H]1CN([C@@H](C)CO)S(=O)(=O)c2ccc(C3=CCCCC3)cc2O[C@H]1CN(C)C(=O)C1CCOCC1`, the cytotoxicity call is “inactive”.

As to `C[C@@H]1CCCCO[C@H](CN(C)C(=O)Nc2cccc3ccccc23)[C@H](C)CN([C@@H](C)CO)C(=O)c2cc(NC(=O)C3CCCCC3)ccc2O1`, the cytotoxicity call is “inactive”.

For `CC1(C)CCC(c2ccc(Cl)cc2)=C(CN2CCN(c3ccc(C(=O)NS(=O)(=O)c4ccc(N[C@H](CCN5CCOCC5)CSc5ccccc5)c(S(=O)(=O)C(F)(F)F)c4)cc3)CC2)C1`, the cytotoxicity call was “active”.

For `O=C(C[C@H]1CC[C@H](NC(=O)CN2CCOCC2)[C@@H](CO)O1)NCCc1ccncc1`, the cytotoxicity call is “inactive”.

On to `Cc1noc(C)c1NC(=O)N(C)C[C@@H]1OCCCC[C@@H](C)Oc2ccc(NC(=O)Nc3ccc(F)cc3)cc2C(=O)N([C@H](C)CO)C[C@@H]1C`, for which the cytotoxicity call is “inactive”.

Turning to `COc1ccc(C#Cc2ccc3c(c2)[C@]2(C(=O)N3)[C@H](c3ccc(OCCO)cc3)N3[C@H](c4ccccc4)[C@H](c4ccccc4)OC(=O)[C@H]3[C@@H]2C(=O)N2CCN(c3ncccn3)CC2)cc1`, the cytotoxicity call was “inactive”.

`Cc1cc(C)c2c(c1)NC(=O)C[C@H]2c1cccc(Cl)c1Cl`: the cytotoxicity call is “active”.

For the compound `C[C@H](CO)N1C[C@H](C)[C@H](CN(C)Cc2ccc(-c3ccccc3)cc2)Oc2ccc(NC(=O)Nc3ccc(C(F)(F)F)cc3)cc2C1=O`, the cytotoxicity call is “active”.

Regarding `C[C@H]1CCCCO[C@@H](CN(C)S(=O)(=O)c2ccccc2)[C@@H](C)CN([C@@H](C)CO)C(=O)c2cc(NC(=O)C3CCCCC3)ccc2O1`, the cytotoxicity call was “inactive”.

As to `O=C(C[C@@H]1CC=CCC[C@@H](Cc2ccc(F)cc2)C(=O)OC[C@H](Cc2c[nH]c3ccccc23)NC1=O)N[C@@H](CO)Cc1ccccc1`, the cytotoxicity call was “active”.

These data come from the antibiotic and cytotoxicity screens of Wong et al. (2023).
